Data on 73 compounds can be found in PubChem BioAssay AID1259418 (Broad Institute, 2018).

Hit rate of the full screen: of about 3,400 compounds, about 840 (25%) were called active. Inconclusive results (about 11%) are left out. The list is a sample of the results. Entries with a potency or affinity are not part of this list. Values without a mark were called inactive.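 The calls were made as follows: active = fitted half-maximal concentration of signal decrease at or below twice the sample's top tested concentration; inconclusive = flat curve between -70 and -30 percent, or poor fit; inactive = flat within 30 percent, signal rise, or potency above limit.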

The nature of this experiment: T. gondii growth inhibition with IFN-gamma, dose response, cell-based, ME49Luc, HeLa, luciferase, 72 h (AID 1259418). The conditions noted are these: T. gondii ME49Luc in IFN-y HeLa, active compounds read low, -100% = high-dose IFN-γ control wells; at 19.5 µM unless noted.
As for `Cc1ccc(-c2coc(-c3ccc(NC(=O)Nc4ccc5c(c4)OCO5)cc3)n2)c(C)c1`, the max activity is 49.1%.
As to `Cc1ccc(C(=O)N2CCC3(CC2)Nc2cc(F)ccc2-n2cccc23)cc1`, the max activity was 6.63% [at 0.16 µM].
`CSc1ccc(CNC(=O)COc2nc(C)nc3ccccc23)cc1`: the max activity was -10.1% [at 5 µM].
Consider `CCOc1ccc(NC(=O)N2CCc3nc(-c4cccc(OC)c4)sc3C2)cc1`, for which the max activity was 6.38%.
`COc1ccc(-c2nc(Cn3nnc(-c4nc(-c5ccc(F)cc5)no4)c3C)c(C)o2)cc1`: the max activity is -9.56% [at 5 µM].
To `COc1ccc(-c2nc(NCCc3cc(OC)ccc3OC)c3ccccc3n2)cc1` belongs 10.1%; to `COc1ccc(-c2nc(NCCc3ccccc3)c3ccccc3n2)cc1`, -16% [at 10 µM].
As to `CCOC(=O)C1CCN(c2nc(-c3ccc(OC)cc3)nc3ccccc23)CC1`, the max activity was -8.44% [at 0.68 µM].
As to `Cc1nc(-c2ccc(C(=O)N3CCC(C)CC3)cc2)cs1`, the max activity is 19%.
Then `COc1ccc(Cl)cc1NC(=O)CN1CCC2(CC1)N=C(c1cccc(F)c1)C(=O)N2`, with 7.5% [at 5 µM]; and `CCOc1ccc(C(=O)N2CCC3(CC2)Nc2cc(OC)ccc2-n2cccc23)cc1`, with 8.9%; and `COc1ccc(NC(=O)COc2nc(C)nc3ccccc23)c(OC)c1`, with 17.4% [at 0.16 µM].
Regarding `O=S(=O)(c1ccc(F)cc1)N1C[C@@H]2N[C@H](C1)C2c1ccc(/C=C/c2ccccc2)cc1` (stereo partly drawn), the max activity is 26.3%.
Turning to `Cc1ccc(CN2CC3CN(Cc4cccc(F)c4)CC3C2)s1` (stereo not drawn), the max activity is 10.1%.
With `COc1ccc(OC)c(NC(=O)Nc2ccc(-c3nc(-c4cc(C)ccc4C)co3)cc2)c1`, the max activity was -12.9% [at 0.35 µM].
Then `Cc1nc(OCC(=O)Nc2ccccc2C(F)(F)F)c2ccccc2n1`, with 21.7% [at 0.16 µM]; and `CCN1CCO[C@@H]2CN(C(=O)CC3Cc4ccccc4C3)C[C@@H]2C1`, with 43.5%.
As for `Cc1ccc(C(=O)Nc2ccc3c(c2)CCC(=O)N3)c(C)c1`, the max activity was 42%.
With `O=C1CCc2cc(NC(=O)c3ccc(C(F)(F)F)cc3)ccc2N1`, the max activity was -7.37% [at 1.35 µM].
Consider `Cc1ccc(C)c(C(=O)Nc2ccc3c(c2)CCC(=O)N3)c1`, for which the max activity was -6.43% [at 1.35 µM].
Turning to `O=C1CCc2cc(NC(=O)c3ccc(OC(F)(F)F)cc3)ccc2N1`, the max activity is -8.43% [at 0.35 µM].
With `O=C1CCc2cc(NC(=O)C(F)(F)F)ccc2N1`, the max activity was -12.7% [at 2.6 µM].
On to `Cc1ccc(CC(=O)Nc2ccc3c(c2)CCC(=O)N3)cc1`, for which the max activity is 7.74%.
On to `CC(C)N1CCN(CC#N)C2(CCN(C(=O)c3ccc[nH]3)C2)C1=O` (stereo not drawn), for which the max activity is 43.6%.
On to `COc1ccc(CC(=O)Nc2ccc(-c3nc(-c4ccccc4)co3)cc2)cc1`, for which the max activity was -7.29% [at 1.35 µM].
Take `CCOc1ccccc1-c1nc(CN(c2ccc(OC)cc2)S(=O)(=O)c2ccccc2)c(C)o1`: the max activity is 7.8%.
Turning to `O=C(Cn1c(=O)c(S(=O)(=O)c2ccccc2)cc2ccccc21)N1CCCC1`, the max activity was -8.97% [at 0.16 µM].
Consider `COc1ccc(-c2nc(Nc3cc(C)ccc3OC)c3ccccc3n2)cc1`, for which the max activity was 19.6%.
With `Cc1ccc(CC(=O)Nc2ccc(-c3nc(-c4ccccc4)co3)cc2)cc1`, the max activity was 9.88% [at 5 µM].
`O=C(CC1Nc2c3ccccc3nc(=S)n2C1=O)NCCc1ccc(Cl)cc1` (stereo not drawn): the max activity was -20.4% [at 0.16 µM].
`CCOC(=O)C(=O)Nc1ccc(-c2nc(-c3cc(C)ccc3C)co2)cc1`: the max activity was 15.3% [at 0.16 µM].
On to `COc1cc(OC)c(NC(=O)Nc2ccc(-c3nc(-c4ccc(C)cc4)co3)cc2)cc1Cl`, for which the max activity is 86.6%.
Regarding `Cc1ccc(C(=O)Nc2ccc(N3CCC(C(N)=O)(N4CCCCC4)CC3)c(C(=O)O)c2)cc1`, the max activity is 15% [at 2.6 µM].
In the case of `NC(=O)C1(N2CCCCC2)CCN(c2ccc(NC(=O)c3ccccc3F)cc2C(=O)O)CC1`, the max activity is -16.3% [at 0.35 µM].
As for `CCOC(=O)C1CCC(CNC(=O)Nc2ccc(-c3nc(-c4ccc(C)cc4C)co3)cc2)CC1` (stereo not drawn), the max activity was -7.93% [at 0.35 µM].
`COc1cc(NC(=O)CN2CCC3(CC2)N=C(c2cccc(F)c2)C(=O)N3)cc(OC)c1`: the max activity is -16.9%.
`Cc1ccc(-c2coc(-c3ccc(NC(=O)Nc4ccc(C)c(F)c4)cc3)n2)c(C)c1`: the max activity was 14.2%.
Regarding `COc1ccc(-c2nc(Cn3c(=O)c4c(C)cc(C)nc4n(-c4ccccc4)c3=O)c(C)o2)cc1`, the max activity was -4.82% [at 10 µM].
Regarding `COc1cccc(C(=O)Nc2ccc(-c3nc(-c4ccccc4)co3)cc2)c1`, the max activity is -14.9% [at 10 µM].
As for `COc1cccc(C(=O)Nc2ccc(-c3nc(-c4ccc(C)cc4)co3)cc2)c1`, the max activity was 73.1%.
In the case of `COc1cccc(NC(=O)CN2CCC3(CC2)N=C(c2ccc(F)cc2)C(=O)N3)c1`, the max activity was -15.6% [at 0.68 µM].
Take `CCOc1ccc(-c2nc3c(s2)CN(S(=O)(=O)c2ccc(C(C)C)cc2)CC3)cc1`: the max activity is 12.8%.
For the compound `O=C(CC1N=C2c3ccccc3N=C(SCc3cc(=O)n4cc(Cl)ccc4n3)N2C1=O)NCc1ccco1` (stereo not drawn), the max activity was 13% [at 10 µM].
To `Cc1ccc(C(=O)Nc2c(C(=O)N3CCCC3)[nH]c3ccccc23)cc1` belongs 14.8% [at 2.6 µM].
Then `O=C(Cc1ccc(F)cc1)N1CCC2(CC1)Nc1ccc(Cl)cc1-n1cccc12`, with -6.77% [at 5 µM].
Then `COc1ccc2c(c1)NC1(CCN(C(=O)Cc3ccc(Cl)cc3)CC1)c1cccn1-2`, with 7.11% [at 10 µM].
Consider `CN(C)C(=O)COCc1cncc2c1CCN(c1ccccn1)C2`, for which the max activity is 11.3% [at 10 µM].
On to `CCc1nc(OCC(=O)Nc2cccc(SC)c2)c2ccccc2n1`, for which the max activity was 9.62% [at 0.16 µM].
On to `CCN1C(=O)CCc2cc(NC(=O)CC(C)C)ccc21`, for which the max activity was 6.42% [at 0.35 µM].
In the case of `O=C(C[C@@H]1CC[C@H]2[C@@H](COC[C@H](O)CN2Cc2ccc(Oc3ccccc3)cc2)O1)N1CCN(c2ccccc2)CC1`, the max activity is 16% [at 10 µM].
With `O=C(C[C@H]1CC[C@H]2[C@@H](COC[C@@H](O)CN2S(=O)(=O)c2ccccc2F)O1)N1CCC(Cc2ccccc2)CC1`, the max activity was 25.4% [at 10 µM].
In the case of `O=C(C[C@@H]1CC[C@@H]2[C@H](COC[C@H](O)CN2Cc2ccc3c(c2)OCO3)O1)N1CCCCC1`, the max activity was 28.4%.
Take `O=C(C[C@H]1CC[C@@H]2[C@H](COC[C@H](O)CN2C(=O)c2cc(Cl)cc(Cl)c2)O1)N1CCc2ccccc2C1`: the max activity was -23.1%.
As to `COc1ccccc1-c1nc(Cn2nnc(-c3nc(-c4cccc(C)c4)no3)c2C)c(C)o1`, the max activity is 6.08% [at 0.35 µM].
To `CCOc1ccc(-c2nc3c([nH]2)c(=O)n(C)c(=O)n3C)cc1OC` belongs 30.3% [at 10 µM]; to `CC1=NN(C2CCS(=O)(=O)C2)C(=O)C1(Sc1ccccc1)Sc1ccccc1` (stereo not drawn), -15.9% [at 10 µM].
Turning to `COc1ccc(CC(=O)Nc2ccc(-c3nc(-c4ccc(C)cc4C)co3)cc2)cc1`, the max activity is 23.3% [at 0.68 µM].
For the compound `CN1CCN(Cc2cnc3n2CCN(CC2CCOCC2)C3)CC1`, the max activity is 10.5%.
Consider `O=C(C[C@H]1CC[C@H]2[C@@H](COC[C@H](O)CN2Cc2cc(F)ccc2F)O1)NCc1ccc(Oc2ccccc2)cc1`, for which the max activity is 17.6% [at 2.6 µM].
On to `O=C(C[C@H]1CC[C@@H]2[C@H](COC[C@H](O)CN2Cc2cc(F)ccc2F)O1)NCc1ccc(Oc2ccccc2)cc1`, for which the max activity is 17.5% [at 5 µM].
In the case of `Cc1ccc(C)c(NC(=O)CN2CCC3(CC2)N=C(c2ccc(F)cc2)C(=O)N3)c1`, the max activity was 21.8% [at 10 µM].
For the compound `Cc1cccc(-c2nc(CSc3nc4c(c(=O)[nH]3)CN(C(C)C)CC4)c(C)o2)c1`, the max activity is 19.2% [at 0.68 µM].
Take `O=C(CC1CCCCC1)Nc1ccc(-c2nc(-c3ccccc3)co2)cc1`: the max activity is 19.4%.
For the compound `Cc1ccc(NC(=O)Nc2ccc(-c3nc(-c4ccccc4)co3)cc2)cc1F`, the max activity was 16.5% [at 0.16 µM].
For the compound `O=C(Cn1c(=O)c(S(=O)(=O)c2ccccc2)cc2ccccc21)NCc1ccccc1Cl`, the max activity is -23.2% [at 0.16 µM].
Then `CCOC(=O)CNC(=O)Nc1ccc(-c2nc(-c3cc(C)ccc3C)co2)cc1`, with 5.17% [at 0.68 µM].
As to `Cc1ccc(CN2CCC3(CC2)N=C(c2ccc(C)cc2)C(=O)N3)cc1`, the max activity was 12.6% [at 2.6 µM].
On to `Cc1ccc(-c2coc(-c3ccc(NC(=O)C(C)(C)C)cc3)n2)cc1`, for which the max activity is 29.4% [at 10 µM].
Then `CCS(=O)(=O)N1[C@H](CO)[C@@H](c2ccc(C#Cc3ccccc3F)cc2)[C@@H]1C#N`, with 8.21% [at 10 µM]; and `COc1cccc(CC(=O)Nc2ccc(-c3nc(-c4ccc(C)cc4)co3)cc2)c1`, with 20.4%.
As to `COCCCN1CCc2nc(SCc3nc(-c4ccccc4OC)oc3C)[nH]c(=O)c2C1`, the max activity is 25.6% [at 10 µM].
Then `COc1ccc(C(=O)Nc2ccc(-c3nc(-c4ccccc4)co3)cc2)cc1OC`, with 14.3% [at 0.16 µM]; and `COC(=O)C1CC23C=CNC4CCC5(c6ccccc6NC15C2C)C43` (stereo not drawn), with 26.5% [at 10 µM].
